PubChem BioAssay (Tox21)
Results filed as inconclusive are left out. The source made the active and inactive calls. Unless noted, calls come from the whole dose curve; as a rule, active = well fitted curve in the direction sought with a large enough effect in the repeat runs; inconclusive = weak or mixed curves; inactive = no such curve, though single readings can be large; an effect the other way counts as inactive or inconclusive.

Columns and labels:
[1] = qHTS assay for small molecule agonists of the p53 signaling pathway (AID 651631; calls by dose curve; note: nearly all actives have a fitted effect of over 15% in size)
Procedure, shortened: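 Stably transfected HCT-116 cells (beta-lactamase behind p53 response elements) get compounds after a 5 h settling period; 16 h later at 37 °C, FRET substrate is loaded and fluorescence read after 2 h.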

[2] = qHTS assay for small molecules that induce genotoxicity in human embryonic kidney cells expressing luciferase-tagged ATAD5 (AID 651632); note: nearly all actives have a fitted effect of over 15% in size
Procedure, shortened: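 Reporter cells (HEK293T) express luciferase-tagged ATAD5, a protein that accumulates after DNA damage. Treat 16 hr at 37C/5% CO2, add Amplite, wait 30 min at RT, and read luminescence.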

[3] = qHTS assay for small molecule agonists of the p53 signaling pathway - cell viability (AID 651633; calls by dose curve;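 note: p53RE-bla HCT reporter cells with a stable beta-lactamase p53 reporter; series mostly up to about 83 µM; nearly all actives have a fitted effect of over 30% in size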)
Procedure, shortened: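 p53RE-bla cells were treated with compound for 16 hours at 37 C. Cytotoxicity was then measured as CellTiter-Glo luminescence after 30 min at room temperature.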

[4] = qHTS assay for small molecules that induce genotoxicity in human embryonic kidney cells expressing luciferase-tagged ATAD5 - cell viability (AID 651634; calls by dose curve; note: nearly all actives have a fitted effect of over 25% in size)
Procedure, shortened: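 Seeding of 2,000 HEK293T ATAD5-luciferase cells per well preceded pin-tool compound transfer. Plates sat 15.5 hr at 37C under 5% CO2, then fluorescence was read after 30 min with CellTiter-Fluor.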

[5] = qHTS assay for small molecule disruptors of the mitochondrial membrane potential - cell viability (AID 720634; calls by dose curve;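 note: human HepG2 liver cancer cells; series mostly up to about 83 µM; nearly all actives have a fitted effect of over 20% in size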)
Procedure, shortened: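 Measuring cytotoxicity alongside mitochondrial potential, the screen quantified ATP by luminescence in HepG2 cells after 1 hr compound incubation and a 30 min room-temperature CellTiter-Glo step.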

[6] = qHTS assay for small molecule disruptors of the mitochondrial membrane potential (AID 720635)
Procedure, shortened: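 HepG2 cells exposed to compound 1 hr at 37C, then Mito-MPS dye 30 min. Ratio read of aggregate (540/590 nm) versus monomer (490/535 nm) fluorescence.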

[7] = qHTS assay to test for compound auto fluorescence at 590 nm (red) in HepG2 cells (AID 720674)
Procedure, shortened: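 Seeding: 2,000 HepG2 cells/well, MEM/10% FBS, overnight 37 C. Dosing: compound vs DMSO. Incubation: 1 hr, 37 C, 5% CO2. Read: fluorescence 540 ex/590 em, Rose Bengal sodium as red reference.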

[8] = qHTS assay to test for compound auto fluorescence at 535 nm (green) in HepG2 cells (AID 720675)
[9] = qHTS assay to test for compound auto fluorescence at 460 nm (blue) in HEK293 cells (AID 720678)
Procedure, shortened: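 Blue-channel (Ex/Em 405/460 nm) intensity measured in HEK293 cultures after overnight compound exposure at 37C; signal expressed relative to triamterene. Cells plated 2,000 per well in 10% dialyzed FBS medium and allowed 4-5 hr to attach.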

[10] = qHTS assay to test for compound auto fluorescence at 590 nm (red) in HEK293 cells (AID 720679)
Procedure, shortened: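 Red-channel autofluorescence (Ex/Em 540/590 nm; Rose Bengal sodium reference) was measured after overnight 37C, 5% CO2 exposure of attached HEK293 cells, 2,000 per well in medium with 10% dialyzed FBS.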
% is set by controls: 0 for no effect and ±100 for the full control effect.

O=C(OCC1(COC(=O)c2cccnc2)CCCC(COC(=O)c2cccnc2)(COC(=O)c2cccnc2)C1O)c1cccnc1
inactive: outcome [1] | Potency [2] | outcome [3] | Potency [4] | outcome [5] | Potency [6] | outcome [7] | outcome [8] | outcome [9] | outcome [10]

CCCN1C[C@H](CSC)C[C@@H]2c3cccc4[nH]cc(c34)C[C@H]21
inactive: outcome [1] | Potency [2] | outcome [3] | Potency [4] | outcome [5] | Potency [6] | outcome [7] | outcome [8] | outcome [9] | outcome [10]

C=C(C)C1CCC(C)(O)CC1 (stereo not given)
inactive: outcome [1] | Potency [2] | outcome [3] | Potency [4] | outcome [5] | Potency [6] | outcome [7] | outcome [8] | outcome [9] | outcome [10]

O=S(=O)(O)CCN1CCN(CCO)CC1
inactive: outcome [1] | Potency [2] | outcome [3] | Potency [4] | outcome [5] | Potency [6] | outcome [7] | outcome [8] | outcome [9] | outcome [10]

COc1cc(C(=S)N2CCOCC2)cc(OC)c1OC
inactive: outcome [1] | Potency [2] | outcome [3] | Potency [4] | outcome [5] | Potency [6] | outcome [7] | outcome [8] | outcome [9] | outcome [10]

CC(=C(CCOC(=O)C(C)C)SSC(CCOC(=O)C(C)C)=C(C)N(C=O)Cc1cnc(C)nc1N)N(C=O)Cc1cnc(C)nc1N
inactive: outcome [1] | Potency [2] | outcome [3] | Potency [4] | outcome [5] | Potency [6] | outcome [7] | outcome [8] | outcome [9] | outcome [10]

CN(C)C(=O)CNC(=O)Cc1ccccc1
inactive: outcome [1] | Potency [2] | outcome [3] | Potency [4] | outcome [5] | Potency [6] | outcome [7] | outcome [8] | outcome [9] | outcome [10]

COc1cc(NS(=O)(=O)c2ccc(N)cc2)nc(OC)n1
inactive: outcome [1] | Potency [2] | outcome [3] | Potency [4] | outcome [5] | Potency [6] | fluorescence, relative to Rose Bengal [7] -0.297% [at 18.6 µM] | fluorescence, % of fluorescein control [8] -0.149% [at 18.6 µM] | fluorescence, % of triamterene [9] 0.216% [at 18.6 µM] | fluorescence, % of fluorescent control [10] -0.0598% [at 18.6 µM]

NS(=O)(=O)c1ccc(NC(=O)CCC(=O)O)cc1
inactive: outcome [1] | Potency [2] | outcome [3] | Potency [4] | outcome [5] | Potency [6] | outcome [7] | outcome [8] | outcome [9] | outcome [10]

C=C(C)C(=O)OCCNC(C)(C)C
inactive: outcome [1] | Potency [2] | outcome [3] | Potency [4] | outcome [5] | Potency [6] | outcome [7] | outcome [8] | outcome [9] | outcome [10]

CCCCNc1ccc(C(=O)OCCN(C)C)cc1
inactive: outcome [1] | Potency [2] | outcome [3] | Potency [4] | outcome [5] | Potency [6] | fluorescence, relative to Rose Bengal [7] -0.178% [at 18.6 µM] | fluorescence, % of fluorescein control [8] -0.0004% [at 18.6 µM] | fluorescence, % of triamterene [9] 0.259% [at 18.6 µM] | fluorescence, % of fluorescent control [10] 0.151% [at 18.6 µM]

ClCCCl
inactive: outcome [1] | Potency [2] | outcome [3] | Potency [4] | outcome [5] | Potency [6] | outcome [7] | outcome [8] | outcome [9] | outcome [10]

Cc1cc(C(C)(C)C)c(O)c(C)c1CC1=NCCN1
inactive: outcome [1] | Potency [2] | outcome [3] | Potency [4] | outcome [5] | Potency [6] | outcome [7] | outcome [8] | outcome [9] | outcome [10]

Cc1nc2n(c(=O)c1CCN1CCC(c3noc4cc(F)ccc34)CC1)CCC[C@H]2O
inactive: outcome [1] | Potency [2] | outcome [3] | Potency [4] | outcome [5] | Potency [6] | outcome [7] | outcome [8] | outcome [9] | outcome [10]

CCOc1cc(NC(C)=O)ccc1C(=O)OC
inactive: outcome [1] | Potency [2] | outcome [3] | Potency [4] | outcome [5] | Potency [6] | outcome [7] | outcome [8] | outcome [9] | outcome [10]

C[C@@H](O)[C@H]1C(=O)N2C(C(=O)O)=C(SCCN=CN)C[C@H]12
inactive: outcome [1] | Potency [2] | outcome [3] | Potency [4] | outcome [5] | Potency [6] | fluorescence, relative to Rose Bengal [7] -0.493% [at 18.6 µM] | fluorescence, % of fluorescein control [8] -0.19% [at 18.6 µM] | fluorescence, % of triamterene [9] 1.22% [at 18.6 µM] | fluorescence, % of fluorescent control [10] 0.0064% [at 18.6 µM]

CCCCCCCCOS(=O)(=O)O
inactive: outcome [1] | Potency [2] | outcome [3] | Potency [4] | outcome [5] | Potency [6] | outcome [7] | outcome [8] | outcome [9] | outcome [10]

OCCN(CCO)c1cccc(Cl)c1
inactive: outcome [1] | Potency [2] | outcome [3] | Potency [4] | outcome [5] | Potency [6] | outcome [7] | outcome [8] | outcome [9] | outcome [10]

CN1C(C)(C)CCCC1(C)C
inactive: outcome [1] | Potency [2] | outcome [3] | Potency [4] | outcome [5] | Potency [6] | outcome [7] | outcome [8] | outcome [9] | outcome [10]

Oc1cn2c(n1)Nc1ccc(Cl)c(Cl)c1C2
inactive: outcome [1] | Potency [2] | outcome [3] | Potency [4] | outcome [5] | Potency [6] | outcome [7] | outcome [8] | outcome [9] | outcome [10]

CN1CCN(CC(=O)N2c3ccccc3C(=O)Nc3cccnc32)CC1
inactive: outcome [1] | Potency [2] | outcome [3] | Potency [4] | outcome [5] | Potency [6] | outcome [7] | outcome [8] | outcome [9] | outcome [10]

Nc1ccc2cc(S(=O)(=O)O)cc(O)c2c1
inactive: outcome [1] | Potency [2] | outcome [3] | Potency [4] | outcome [5] | Potency [6] | outcome [7] | outcome [8] | outcome [9] | outcome [10]

CC(=O)NCc1c(I)c(NC(C)=O)c(I)c(C(=O)O)c1I
inactive: outcome [1] | Potency [2] | outcome [3] | Potency [4] | outcome [5] | Potency [6] | outcome [7] | outcome [8] | outcome [9] | outcome [10]
